Values joined by “and” are separate entries in the source; they are usually repeats but may differ in a detail not shown here. Equal entries are not always repeated. Results filed as inconclusive are left out. Active and inactive are the calls of the source. The calls were made as follows: active = hit-call score of the fitted dose curve at least 0.9, where 1 is the maximum; inconclusive = response in the unintended direction; inactive = score below 0.9.
Target: rat CYP2D1, Cyp2d1 (gene 266684) (UniProt P10633)
Experiment: NVS_ADME_rCYP2D1: NovaScreen (NVS) CYP450-related Enzyme Activity (ADME) Assay for rat CYP2D1 (AID 2283122)
Procedure: NVS_ADME_rCYP2D1 is a biochemical, single-readout assay that uses extracted gene-proteins in a cell-free assay. Measurements were taken 0.75 hour after chemical dosing in a 96-well plate.NVS_ADME_rCYP2D1 is one of one assay component(s) measured or calculated from the NVS_ADME_rCYP2D1 assay. It is designed to make measurements of enzyme activity, a form of enzyme reporter, as detected with fluorescence intensity signals by Fluorescence technology.Data from the assay component NVS_ADME_rCYP2D1 was analyzed into 1 assay endpoint. This assay endpoint, NVS_ADME_rCYP2D1, was analyzed in the positive analysis fitting direction relative to Acetonitrile as the negative control and baseline of activity. Using a type of enzyme reporter, loss-of-signal activity can be used to understand changes in the enzymatic activity as they relate to the gene Cyp2d1. Furthermore, this assay endpoint can be referred to as a primary readout, because this assay has produced multiple assay endpoints where this one serves a enzymatic activity function. To generalize the intended target to other relatable targets, this assay endpoint is annotated to the cyp intended target family, where the subfamily is xenobiotic metabolism.
Binding assays used specific radioligands (tritiated, iodinated) with non-radioactive competitive displacement ligands in agonist or antagonist protocols (as indicated) and various reference compounds and inhibitors to titrate specific binding to receptors and transporters. Most enzyme assays (CYPs, kinases, phosphatases, proteases, HDACs) used recombinant protein and specific substrates (fluorescence mostly, some colorimetric and radioactive) and inhibitors, followed by a biochemical separation of substrate and product. All assays for the biochemical HTS were initially run in duplicate at a single concentration (10 uM for CYP450 assays and 25 uM for all others). Assay-chemical combinations meeting a pre-defined threshold (e.g., 30% inhibition and other criteria defined below) were then run in singleton concentration-response format with maximum concentration of 20 uM for CYPs and 50 uM for all others. Each assay was run with positive and negative controls, and concurrent controls on every plate. The follow-up (secondary) screen tested active chemical-pairs in concentration series, as well as a few additional assays not tested in the primary screen, some selected negative inactives, and several cases re-run in the concentration series for confirmatory purposes.

rat CYP2D1, Cyp2d1 (gene 266684), sequence (P10633 whole entry, looked up): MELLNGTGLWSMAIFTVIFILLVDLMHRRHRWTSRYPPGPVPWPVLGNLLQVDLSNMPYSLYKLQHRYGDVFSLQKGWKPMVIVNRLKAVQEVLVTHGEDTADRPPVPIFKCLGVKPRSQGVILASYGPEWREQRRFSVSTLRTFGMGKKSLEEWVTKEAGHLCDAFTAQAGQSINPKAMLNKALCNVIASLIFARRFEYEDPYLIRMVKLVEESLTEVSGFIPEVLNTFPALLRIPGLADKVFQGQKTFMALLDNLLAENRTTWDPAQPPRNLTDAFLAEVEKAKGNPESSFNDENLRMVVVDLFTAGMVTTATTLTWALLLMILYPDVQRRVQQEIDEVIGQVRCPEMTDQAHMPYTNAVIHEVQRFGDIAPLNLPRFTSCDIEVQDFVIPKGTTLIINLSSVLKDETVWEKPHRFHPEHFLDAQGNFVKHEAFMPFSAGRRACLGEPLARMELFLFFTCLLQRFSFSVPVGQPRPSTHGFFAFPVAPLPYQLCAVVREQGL

| Structure (SMILES) | AC50 |
| --- | --- |
| CC(C)(c1ccc(O)cc1)c1ccc(O)cc1 | 10 µM (active) |
| Oc1ccc(C(c2ccc(O)cc2)C(Cl)(Cl)Cl)cc1 | 2.7 µM (active) |
| N#CSCSc1nc2ccccc2s1 | 0.926 µM (active) |
| C=CCOC(Cn1ccnc1)c1ccc(Cl)cc1Cl (centres undefined) | 3.58 µM (active) |

Target: human Acetylcholinesterase (AChE), ACHE (gene 43) (UniProt P22303)
Experiment: NVS_ENZ_hAChE: NovaScreen (NVS) Enzymatic Assay for human Acetylcholinesterase (AChE) (AID 2283129)
In short: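 Actives from a duplicate single-point screen (25 uM) were followed up in concentration series. Enzyme activity read by absorbance (colorimetric) 0.33 hour after dosing, cell-free, normalized to DMSO, with loss of signal scored.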

human Acetylcholinesterase (AChE), ACHE (gene 43), sequence (P22303 whole entry, looked up): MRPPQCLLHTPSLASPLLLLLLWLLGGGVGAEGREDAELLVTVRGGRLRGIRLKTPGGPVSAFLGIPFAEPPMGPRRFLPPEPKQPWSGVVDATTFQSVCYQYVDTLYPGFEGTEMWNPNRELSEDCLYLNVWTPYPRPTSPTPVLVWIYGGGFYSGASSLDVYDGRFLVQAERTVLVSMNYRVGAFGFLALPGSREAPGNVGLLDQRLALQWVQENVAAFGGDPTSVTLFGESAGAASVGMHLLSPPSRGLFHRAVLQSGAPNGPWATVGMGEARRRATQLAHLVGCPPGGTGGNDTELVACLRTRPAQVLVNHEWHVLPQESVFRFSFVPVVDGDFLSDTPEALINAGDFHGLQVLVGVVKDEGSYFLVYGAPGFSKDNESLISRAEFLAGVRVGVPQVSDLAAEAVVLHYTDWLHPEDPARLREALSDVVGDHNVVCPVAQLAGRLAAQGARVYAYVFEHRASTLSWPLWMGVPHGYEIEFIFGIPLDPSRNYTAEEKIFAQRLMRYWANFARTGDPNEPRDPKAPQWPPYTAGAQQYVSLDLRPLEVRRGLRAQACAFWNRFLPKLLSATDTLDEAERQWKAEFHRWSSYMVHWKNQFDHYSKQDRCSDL

| Structure (SMILES) | AC50 | outcome |
| --- | --- | --- |
| CC(=O)[C@H]1CC[C@H]2[C@@H]3CCC4=CC(=O)CC[C@]4(C)[C@H]3CC[C@]12C | 4.82 µM (active) |  |
| S=C(S)NCCNC(=S)S.[Mn+2].[S-]C([S-])=NCCN=C([S-])[S-].[Zn+2] |  | inactive |
| CCCCCCCC(=O)O |  | inactive |
| CCN(CC)CCNc1ccc(CNC=O)c2sc3ccc(OC)cc3c(=O)c12 | 13.9 µM (active) |  |

Target: Protein deacetylase HDAC6 (Homo sapiens) (UniProt Q9UBN7)
Experiment: NVS_ENZ_hHDAC6: NovaScreen (NVS) Enzymatic Assay for human Histone Deacetylase 6 (HDAC6) (AID 2283164)
In short: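 Concentration-response runs up to 50 uM followed a duplicate 25 uM single-point screen. Deacetylase activity of recombinant human HDAC6 read by fluorescence after 1 h, with mobility-shift separation of substrate and product; DMSO as baseline.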

Protein deacetylase HDAC6 (Homo sapiens), sequence (Q9UBN7 whole entry, looked up): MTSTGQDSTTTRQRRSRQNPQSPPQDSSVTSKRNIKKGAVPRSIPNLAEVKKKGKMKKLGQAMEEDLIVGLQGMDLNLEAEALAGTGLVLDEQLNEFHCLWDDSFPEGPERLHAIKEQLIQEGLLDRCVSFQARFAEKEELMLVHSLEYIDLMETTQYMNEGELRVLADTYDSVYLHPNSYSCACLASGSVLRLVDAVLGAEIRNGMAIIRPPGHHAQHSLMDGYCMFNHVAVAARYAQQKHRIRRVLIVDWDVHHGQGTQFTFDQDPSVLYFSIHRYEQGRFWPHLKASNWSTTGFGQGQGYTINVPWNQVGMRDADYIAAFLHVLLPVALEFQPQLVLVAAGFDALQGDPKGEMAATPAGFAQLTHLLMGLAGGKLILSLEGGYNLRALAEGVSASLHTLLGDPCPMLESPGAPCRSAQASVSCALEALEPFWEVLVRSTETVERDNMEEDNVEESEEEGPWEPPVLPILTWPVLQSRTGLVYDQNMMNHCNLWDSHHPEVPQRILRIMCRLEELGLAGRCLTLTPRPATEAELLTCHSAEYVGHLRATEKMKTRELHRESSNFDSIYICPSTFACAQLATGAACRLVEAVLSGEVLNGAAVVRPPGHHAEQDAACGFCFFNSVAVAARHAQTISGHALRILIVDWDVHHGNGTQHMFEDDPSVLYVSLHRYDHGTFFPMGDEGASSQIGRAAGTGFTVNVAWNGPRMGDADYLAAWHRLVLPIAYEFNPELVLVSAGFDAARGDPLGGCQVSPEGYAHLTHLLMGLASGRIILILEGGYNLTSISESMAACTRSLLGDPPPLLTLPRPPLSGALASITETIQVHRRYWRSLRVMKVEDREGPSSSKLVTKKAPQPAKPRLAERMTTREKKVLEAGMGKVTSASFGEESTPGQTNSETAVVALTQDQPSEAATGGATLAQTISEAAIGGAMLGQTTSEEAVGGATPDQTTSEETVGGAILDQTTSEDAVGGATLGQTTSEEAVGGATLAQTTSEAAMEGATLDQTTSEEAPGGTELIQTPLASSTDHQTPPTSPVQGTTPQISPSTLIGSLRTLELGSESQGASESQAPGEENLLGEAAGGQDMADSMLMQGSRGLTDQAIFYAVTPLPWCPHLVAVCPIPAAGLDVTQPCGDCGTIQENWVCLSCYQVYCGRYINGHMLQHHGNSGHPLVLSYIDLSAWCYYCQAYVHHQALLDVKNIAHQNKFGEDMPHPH

| Structure (SMILES) | outcome | AC50 |
| --- | --- | --- |
| CC(=O)[C@H]1CC[C@H]2[C@@H]3CCC4=CC(=O)CC[C@]4(C)[C@H]3CC[C@]12C | inactive |  |
| S=C(S)NCCNC(=S)S.[Mn+2].[S-]C([S-])=NCCN=C([S-])[S-].[Zn+2] |  | 233 nM (active) and 815 nM (active) |
| N#CSCSc1nc2ccccc2s1 |  | 25 µM (active) |

Target: human Phosphatase and Tensin Homolog (PTEN), PTEN (gene 5728) (UniProt P60484)
Experiment: NVS_ENZ_hPTEN: NovaScreen (NVS) Enzymatic Assay for human Phosphatase and Tensin Homolog (PTEN) (AID 2283203)
In short: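 Loss of fluorescent product signal after mobility-shift separation reports PTEN activity, recombinant human enzyme, 1 h after compound addition. Single 25 uM duplicate screen, then concentration-response on actives; DMSO baseline.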

human Phosphatase and Tensin Homolog (PTEN), PTEN (gene 5728), sequence (P60484 whole entry, looked up): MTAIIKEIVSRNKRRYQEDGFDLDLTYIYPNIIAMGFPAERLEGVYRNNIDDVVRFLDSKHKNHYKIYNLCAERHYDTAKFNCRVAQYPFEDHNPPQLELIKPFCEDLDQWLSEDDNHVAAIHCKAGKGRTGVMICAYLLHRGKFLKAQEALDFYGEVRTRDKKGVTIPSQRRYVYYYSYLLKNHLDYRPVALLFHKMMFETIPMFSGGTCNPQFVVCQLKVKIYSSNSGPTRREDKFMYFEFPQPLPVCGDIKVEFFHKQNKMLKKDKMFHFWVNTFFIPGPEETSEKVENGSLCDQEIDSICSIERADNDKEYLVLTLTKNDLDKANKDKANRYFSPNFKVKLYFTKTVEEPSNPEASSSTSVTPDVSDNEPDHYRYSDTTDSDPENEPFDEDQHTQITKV

| Structure (SMILES) | outcome | AC50 |
| --- | --- | --- |
| CC(C)(c1ccc(O)cc1)c1ccc(O)cc1 | inactive |  |
| S=C(S)NCCNC(=S)S.[Mn+2].[S-]C([S-])=NCCN=C([S-])[S-].[Zn+2] |  | 3.14 µM (active) and 80.5 nM (active) and 274 nM (active) |
| N#CSCSc1nc2ccccc2s1 | inactive |  |

Target: rat Acetylcholinesterase (AChE), Ache (gene 83817) (UniProt P37136)
Experiment: NVS_ENZ_rAChE: NovaScreen (NVS) Enzymatic Assay for rat Acetylcholinesterase (AChE) (AID 2283233)
In short: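 Compounds first screened at 25 uM in duplicate, then those passing threshold tested in concentration series up to 50 uM, against AChE from rat brain membranes. Enzyme activity read by absorbance at 0.33 h; inhibition scored versus DMSO.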

rat Acetylcholinesterase (AChE), Ache (gene 83817), sequence (P37136 whole entry, looked up): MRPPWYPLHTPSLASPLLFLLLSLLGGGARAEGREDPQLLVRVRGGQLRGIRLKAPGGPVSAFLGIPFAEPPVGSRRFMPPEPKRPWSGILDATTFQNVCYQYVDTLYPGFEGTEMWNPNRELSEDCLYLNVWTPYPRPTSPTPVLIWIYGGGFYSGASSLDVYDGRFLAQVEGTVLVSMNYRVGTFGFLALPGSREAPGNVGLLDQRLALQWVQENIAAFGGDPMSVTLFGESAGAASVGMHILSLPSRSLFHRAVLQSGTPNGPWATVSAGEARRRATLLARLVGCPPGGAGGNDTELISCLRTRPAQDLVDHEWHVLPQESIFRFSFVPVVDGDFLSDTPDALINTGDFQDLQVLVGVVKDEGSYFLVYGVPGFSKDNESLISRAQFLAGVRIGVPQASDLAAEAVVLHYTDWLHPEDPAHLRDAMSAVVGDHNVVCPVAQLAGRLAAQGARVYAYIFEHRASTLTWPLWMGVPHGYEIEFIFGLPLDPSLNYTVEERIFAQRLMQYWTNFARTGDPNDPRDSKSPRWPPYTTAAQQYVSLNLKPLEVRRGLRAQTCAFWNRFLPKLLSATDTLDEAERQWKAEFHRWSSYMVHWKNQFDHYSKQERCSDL

| Structure (SMILES) | outcome | AC50 |
| --- | --- | --- |
| S=C(S)NCCNC(=S)S.[Mn+2].[S-]C([S-])=NCCN=C([S-])[S-].[Zn+2] | inactive |  |
| CCCCCCCC(=O)O | inactive |  |
| CCN(CC)CCNc1ccc(CNC=O)c2sc3ccc(OC)cc3c(=O)c12 |  | 15.7 µM (active) |

Test system: rat Monoamine Oxidase, MAO-A, Central (MAOAC), gene 29253
Experiment: NVS_ENZ_rMAOAC: NovaScreen (NVS) Enzymatic Assay for rat Monoamine Oxidase, MAO-A, Central (MAOAC) (AID 2283243);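 also: potency refers to inhibition seen as signal drop below DMSO baseline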
In short: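 Scintillation read-out of MAO-A activity in rat brain lysate, 1.5 h post-dosing. Primary single-concentration screen: 25 uM, duplicate; actives re-tested in concentration series. DMSO = negative control/baseline.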

| Structure (SMILES) | outcome | AC50 |
| --- | --- | --- |
| CC(=O)[C@H]1CC[C@H]2[C@@H]3CCC4=CC(=O)CC[C@]4(C)[C@H]3CC[C@]12C | inactive |  |
| Oc1ccc(C(c2ccc(O)cc2)C(Cl)(Cl)Cl)cc1 | inactive |  |
| CCN(CC)CCNc1ccc(CNC=O)c2sc3ccc(OC)cc3c(=O)c12 |  | 25 µM (active) |
| N#CSCSc1nc2ccccc2s1 |  | 45.9 µM (active) |

Target: human Neonicotinoid receptor (NNR), CHRNA2 (gene 1135) (UniProt Q15822)
Experiment: NVS_LGIC_hNNR_NBungSens: NovaScreen (NVS) Ligand-Gated Ion Channel Assay for human Neonicotinoid receptor (NNR) (AID 2283313)
In short: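 Compounds first screened in duplicate at 25 uM, then actives re-tested in single-replicate dose series up to 50 uM. Binding measured as displacement of specific radioligand from neuroblastoma membrane receptors after 2 h, scintillation read on filters.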

human Neonicotinoid receptor (NNR), CHRNA2 (gene 1135), sequence (Q15822 whole entry, looked up): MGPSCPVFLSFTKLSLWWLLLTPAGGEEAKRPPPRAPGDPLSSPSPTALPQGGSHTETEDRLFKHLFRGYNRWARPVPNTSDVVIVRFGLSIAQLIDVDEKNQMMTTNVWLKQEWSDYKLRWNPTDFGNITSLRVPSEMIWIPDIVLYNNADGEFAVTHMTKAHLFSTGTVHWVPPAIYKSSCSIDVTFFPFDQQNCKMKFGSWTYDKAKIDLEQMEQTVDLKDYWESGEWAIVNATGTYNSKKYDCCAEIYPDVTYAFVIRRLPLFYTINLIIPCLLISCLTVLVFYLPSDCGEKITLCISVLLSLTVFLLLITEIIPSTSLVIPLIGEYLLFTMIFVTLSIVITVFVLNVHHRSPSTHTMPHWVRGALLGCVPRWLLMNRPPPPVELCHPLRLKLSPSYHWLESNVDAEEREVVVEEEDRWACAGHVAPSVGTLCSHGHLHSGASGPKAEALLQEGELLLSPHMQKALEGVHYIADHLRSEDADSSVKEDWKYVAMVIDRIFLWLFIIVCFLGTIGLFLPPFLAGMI

| Structure (SMILES) | outcome | AC50 |
| --- | --- | --- |
| S=C(S)NCCNC(=S)S.[Mn+2].[S-]C([S-])=NCCN=C([S-])[S-].[Zn+2] | inactive |  |
| CCCCCCCC(=O)O |  | 37.4 µM (active) |
| CCN(CC)CCNc1ccc(CNC=O)c2sc3ccc(OC)cc3c(=O)c12 | inactive |  |

Reference: PubChem BioAssay (EPA / NIEHS)
